# Measured values taken from PubChem BioAssay (NCI).
# About 83,000 compounds went through this panel and 20% of them were active in at least one assay; those are over-represented in the sample as a whole.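 Negative percent growth values reflect cell death: -40 means 40% of the cells present at the start died, and -100 means all died.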 Values without a mark were called inactive. Calls of active or inactive are those of the source. Rule for the calls: active = growth percent below 10; inactive = the rest.
# Tests used:
# Experiment in all cases: NCI-60 one-dose screen, 48 h (100 = growth as untreated, 0 = no growth, -100 = all killed)
# Details in all cases: 10 µM unless noted
# SK-MEL-2 melanoma = tested on: SK-MEL-2 melanoma
# EKVX NSCLC = tested on: EKVX NSCLC
# SN12C renal = tested on: SN12C renal
# UO-31 renal = tested on: UO-31 renal
# TK-10 renal = tested on: TK-10 renal
# ACHN renal = tested on: ACHN renal
# A498 renal = tested on: A498 renal
# CCRF-CEM leukemia = tested on: CCRF-CEM leukemia
# MOLT-4 leukemia = tested on: MOLT-4 leukemia
# SR leukemia = tested on: SR leukemia
# RPMI-8226 leukemia = tested on: RPMI-8226 leukemia
# OVCAR-8 ovarian = tested on: OVCAR-8 ovarian
# OVCAR-5 ovarian = tested on: OVCAR-5 ovarian
# OVCAR-4 ovarian = tested on: OVCAR-4 ovarian
# SK-OV-3 ovarian = tested on: SK-OV-3 ovarian
# IGROV1 ovarian = tested on: IGROV1 ovarian
# OVCAR-3 ovarian = tested on: OVCAR-3 ovarian
# HS 578T breast = tested on: HS 578T breast
# NCI/ADR-RES ovarian = tested on: NCI/ADR-RES ovarian
# T-47D breast = tested on: T-47D breast
Compound,growth (SK-MEL-2 melanoma),growth (EKVX NSCLC),growth (SN12C renal),growth (UO-31 renal),growth (TK-10 renal),growth (ACHN renal),growth (A498 renal),growth (CCRF-CEM leukemia),growth (MOLT-4 leukemia),growth (SR leukemia),growth (RPMI-8226 leukemia),growth (OVCAR-8 ovarian),growth (OVCAR-5 ovarian),growth (OVCAR-4 ovarian),growth (SK-OV-3 ovarian),growth (IGROV1 ovarian),growth (OVCAR-3 ovarian),growth (HS 578T breast),growth (NCI/ADR-RES ovarian),growth (T-47D breast)
O=C1C(=O)c2c(nc3ccc(C(F)(F)F)cn23)-c2ccccc21,-67.1% (active),-72.5% (active),-84.4% (active),-97.5% (active),-97.3% (active),-99.1% (active),-92.9% (active),0.668% (active),-33.1% (active),-5.53% (active),-26.6% (active),-96% (active),-78% (active),-95.9% (active),-99.6% (active),-58.9% (active),-63% (active),-15.3% (active),-14.1% (active),-50.6% (active)
Cc1[nH]c2ncnc(Oc3ccc(NC(=O)Nc4ccc(Cl)c(C(F)(F)F)c4)cc3)c2c1C,61.2%,43%,69%,70.1%,81.1%,39.9%,76%,24.1%,27.4%,9.11% (active),44.7%,52%,98%,90.1%,91.9%,54.6%,56.3%,73.8%,64.5%,36.9%
NCCN1CCNCC1,111%,114%,92%,90.7%,106%,106%,92.9%,97%,102%,99.7%,79.2%,112%,94%,100%,101%,104%,109%,98%,102%,86.2%
C#C[C@@]1(O)[C@@H](CO)O[C@@H](n2cc(Cl)c3c(N)ccnc32)[C@@H]1O,76.9%,89.7%,78.8%,72.2%,122%,64.8%,87.7%,58.4%,45.6%,68.9%,39.9%,26.9%,111%,79.9%,95.4%,88.3%,47.6%,102%,28.5%,93.8%
CC(C)C[C@H](C(=O)O)N(C)C(=O)[C@@H]1CCCN1C(=O)[C@H](C)OC(=O)[C@H](CCC(N)=O)NC(=O)[C@@H]1CCC(=O)N1,110%,94.1%,97.1%,88.3%,105%,106%,107%,102%,111%,94.4%,108%,103%,100%,86.8%,92.8%,114%,103%,107%,111%,86.8%
CCCCN(CCCC)CC(CN(CC)CC)OC(=O)Nc1ccccc1 (stereo not given),99.4%,91.7%,94.4%,69.7%,85.5%,99.2%,117%,98.1%,80.8%,86.3%,96.7%,106%,76.7%,77.1%,87.4%,57%,108%,113%,82.4%,92.2%
COC(=O)c1ccc(NC(=O)CSc2nc(-c3ccc(F)cc3)nc3ccccc23)cc1,99.8%,91.4%,79.3%,82.3%,113%,97.4%,99.6%,85.7%,89%,78%,44.9%,82.2%,107%,-31.5% (active),90.9%,90.9%,16.8%,82.8%,88%,67.7%
Nc1cccc(C(=O)Nc2ccc3c(O)c(N=Nc4ccc(N=Nc5ccc(S(=O)(=O)O)cc5)cc4)c(S(=O)(=O)O)cc3c2)c1,108%,103%,106%,90.2%,101%,105%,105%,96.6%,84.6%,77.4%,98.2%,107%,109%,94.3%,101%,97.8%,102%,103%,112%,83.8%
CN(C)CCCn1c2c(c3cc(-c4cccc(S(N)(=O)=O)c4)ccc3c1=O)C(=O)c1ccccc1-2,124%,88.6%,78.3%,72.9%,99.5%,57.2%,96.4%,18.8%,8.99% (active),-5.99% (active),70.3%,56%,97.7%,82.3%,67.8%,66.7%,87.8%,99.6%,70.6%,74.7%
N#Cc1nc(-c2ccccc2)oc1S(=O)(=O)NCC(c1ccc(Cl)cc1)N1CCCCC1 (stereo not given),72.2%,106%,65.6%,65.5%,112%,82.7%,102%,1.94% (active),1.32% (active),12.2%,3.47% (active),71.3%,102%,99.3%,113%,44.2%,61.9%,102%,91.1%,65.1%
Oc1ccccc1-c1nc2c3ccccc3c3ccccc3c2o1,110%,78.8%,83%,61%,162%,91.1%,114%,82.1%,95.3%,73.7%,75.5%,89%,114%,76.4%,90.4%,74.1%,97.2%,89.5%,94.5%,78.9%
N#Cc1c(-c2ccc(F)cc2)nc(N/N=C/c2cccc(O)c2)nc1N1CCOCC1,85.9%,86.9%,96.7%,45.3%,63.3%,66.9%,78.7%,56.4%,40%,2.93% (active),41.3%,69.7%,108%,79.7%,93.9%,61.4%,78.6%,84.4%,72.8%,89.2%
CC(=O)c1ccc(NC(=O)CSc2nnc(-c3cc(-c4ccc(Cl)cc4)nc4ccccc34)o2)cc1,87.3%,97.3%,37.9%,86.6%,83.7%,89.8%,105%,60.8%,66.6%,0.55% (active),25.5%,82%,96.7%,71.1%,90.1%,92.7%,107%,110%,83.2%,79.1%
CCCCCCCc1n(Cc2ccc3ccccc3c2)c2ccccc2[n+]1Cc1ccc2ccccc2c1,-74.9% (active),-73.5% (active),-79.8% (active),-88.1% (active),-87.3% (active),-87.4% (active),-93.3% (active),-59.1% (active),-68% (active),-60.4% (active),-53% (active),-69.8% (active),-83.7% (active),-62.5% (active),-91.7% (active),-67.5% (active),-86.7% (active),-42.7% (active),-35% (active),-74.2% (active)
